In PubChem BioAssay AID504454 (NMMLSC, 2011):
The whole screen tested about 340,000 compounds, of which about 1,400 (0.41%) were called active.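 How the source made its calls: active means response above a set limit, near 3 SD of response in nonfluorescent compounds (cut at about 42% in these data); inactive means the rest.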 The full list was thinned out, with actives kept by preference.

molecular target: Beta-2 adrenergic receptor (Homo sapiens) (UniProt P07550); assay: agonist-induced loss of surface beta2AR – cell-based, FAP fluorogen, flow cytometry, primary screen (AID 504454); conditions: Am2.2-beta2AR cells, FAP receptor internalization, active compounds read high, concentration not given here
Sequence (P07550 whole entry, looked up): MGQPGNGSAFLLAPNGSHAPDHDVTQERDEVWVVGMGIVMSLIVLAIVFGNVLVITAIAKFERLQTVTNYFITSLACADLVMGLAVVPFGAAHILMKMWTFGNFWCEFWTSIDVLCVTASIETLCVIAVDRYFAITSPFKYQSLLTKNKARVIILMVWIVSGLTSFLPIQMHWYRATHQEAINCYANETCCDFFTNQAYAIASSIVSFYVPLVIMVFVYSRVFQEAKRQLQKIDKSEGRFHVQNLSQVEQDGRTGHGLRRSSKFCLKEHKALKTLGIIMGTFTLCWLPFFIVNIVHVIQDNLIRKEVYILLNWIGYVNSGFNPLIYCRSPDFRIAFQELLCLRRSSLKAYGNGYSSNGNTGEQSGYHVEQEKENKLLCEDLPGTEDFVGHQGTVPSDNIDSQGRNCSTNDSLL

response, inactive:
Cc1cnc(C)c(N2CCN(C(=O)C3CCC(=O)N(CCc4cccc(F)c4)C3)CC2)n1 (stereo unspecified) -4.11%, Cc1snc(SCc2c(F)cccc2Cl)c1C#N -7.91%, COC(CNC(=O)Cn1ncc2ccsc2c1=O)OC 1.39%, O=C(O)c1cc(S(=O)(=O)Nc2ccc3cn[nH]c3c2)ccc1Br 7.91%, CN(C)S(=O)(=O)Oc1ccccc1C(=O)Nc1ccccc1Cl 1.66%, CCCN(CCC)S(=O)(=O)c1ccc(C(=O)NNC(=O)c2cc(OC)c(OC)c(OC)c2)cc1 4.58%, CN(CCCNC(=O)CN1C(=O)CC(C)(C)S(=O)(=O)c2ccccc21)C1CCCCC1 -2.22%, CCN1CCN(C(=O)CSc2ccc(C)cc2)CC1 11.4%, Cc1nc2ccccc2c(C)c1C(=O)c1ccc(F)cc1 1.92%, CCC(c1nnc(SCC(=O)NNC(=O)c2ccccc2)n1Cc1ccccc1)N(C)C (stereo unspecified) -7.18%, N#CC1(NC(=O)COc2ccc3oc4ccccc4c3c2)CCCCC1 -4.35%, COC(=O)c1[nH]c2ccccc2c1NC(=O)CN1CCCc2ccccc21 6.44%, O=C(NCC1CC1)c1onc(CSc2ccccc2)c1C(=O)NCC1CC1 -4.02%, COc1ccc2ccccc2c1CNc1nnnn1C -4.52%, Cc1c(/C=N/N2C(=O)C3C4C=CC(C4)C3C2=O)c2ccccc2n1C (stereo unspecified) -4.99%, O=C(N/C(=C\c1ccc([N+](=O)[O-])cc1)C(=O)N1CCOCC1)c1cccc(Br)c1 3.33%, COC(=O)C1(C)NC(c2ccc(F)cc2)C2C(=O)N(c3ccccc3)C(=O)C21 (stereo unspecified) 1.51%, Cn1c(=O)oc2cc(S(=O)(=O)NCCC(=O)NCc3ccccc3Cl)ccc21 0.87%, Cc1ccccc1NC(=O)C(C)OC(=O)CCC(=O)N(CC(C)C)c1c(N)n(CC(C)C)c(=O)[nH]c1=O (stereo unspecified) -6.93%, CC(=O)OCCOCn1cnn2c(=O)c(Br)c(C)nc12 -5.29%, C=CCOc1ccc(/C=C2/C(=O)ON=C2C)cc1OCC 4.94%, Cc1ccc(CNC(=O)CCC(=O)N2CC(C)Sc3ccccc32)cc1 (stereo unspecified) -5.01%, O=C(COc1ccccc1F)Nc1nc(-c2ccccn2)cs1 -6.34%, Cc1ccc(S(=O)(=O)N(CC(=O)NN=C2CCN(C)CC2)c2ccc(F)cc2)cc1 -3.48%, COc1ccccc1NC(=O)Nc1nc(CC(=O)Nc2ccccc2F)cs1 1.09%, CCN1CCC(=NNC(=O)c2ccc(C)c([N+](=O)[O-])c2)CC1 2.52%, COc1cc(C(=O)NCc2ccncc2)cc(Br)c1OCc1ccccc1 7.17%, Clc1cccc(-c2nc(NCC3CCCO3)c3ccccc3n2)c1 (stereo unspecified) -5.27%, CC(C)NC(=O)COCc1cc(-c2ccc3c(c2)OCO3)on1 -5.4%, COc1cccc(Cn2cc(/C=N/NC(=O)c3cc(O)cc(O)c3)c3ccccc32)c1 3.63%, CC1=NOC(=O)/C1=C\c1ccccc1 10.9%, CCCCN(C(=O)c1ccc(OC(F)(F)F)cc1)c1c(N)n(CCC)c(=O)[nH]c1=O 7.36%, O=C(Nc1ccc(Br)cc1)C1CCC(=O)N1Cc1ccccc1Cl (stereo unspecified) -2.28%, COC(=O)c1ccc(OCC(=O)NC(C)(C)C)cc1 6.76%, CC[n+]1cc(C)ccc1/C=C/c1ccc(N(C)C)cc1 -468%, CC(=O)Nc1ccc(Nc2c([N+](=O)[O-])cc(S(C)(=O)=O)cc2[N+](=O)[O-])cc1 2.64%, NC(=O)C1(N2CCCC2)CCN(Cc2ccccc2)CC1 -1.07%, CC(=O)Nc1ccc(NC(=O)C2CCCN(S(=O)(=O)c3ccc(Cl)cc3)C2)cc1 (stereo unspecified) -2.61%, CC1Cc2ccccc2N1C(=O)Cn1cnc2ccccc2c1=O (stereo unspecified) 6.28%, CC(C)(C)OC(=O)CNC(=O)c1[nH]cnc1C(=O)N[C@@H](Cc1ccccc1)C(=O)OCc1ccccc1 10.2%, CCN(CC(=O)Nc1ccccc1C(F)(F)F)C(=O)CSCc1c(C)noc1C -3.25%, COc1ccc(CCC(=O)c2ccc(OC)cc2)cc1 -1.6%, CCN(CC)C(=O)CSc1nnc(CNc2ccc(F)cc2)n1Cc1ccco1 -1.42%, COCCCn1c(SCc2cccc(OC)c2)nc2cc(OC)c(OC)cc2c1=N 7.49%, COc1cc(/C=C2\Oc3ccc(C#Cc4ccc(O)cc4)cc3C2=O)cc(OC)c1 -8.05%, CCOC(=O)C1CCCN(C(=O)/C=C/c2ccc(OC)cc2)C1 (stereo unspecified) 0.35%, C#CCN1CC(C)/C(=N/O)CC1C (stereo unspecified) -6.18%, CCn1cc(/C=C(\NC(=O)c2ccc(C)cc2)C(=O)NCCN2CCOCC2)c2ccccc21 4.83%, COc1ccc(C2c3ccc(O)cc3Oc3ncn(CCCO)c(=N)c32)cc1OC (stereo unspecified) -10.4%, CCC(C)(C)NC(=O)CN(C(=O)C(=O)Nc1ccc2c(c1)OCCO2)C(C)(C)CC 0.65%, COc1ccc(C2=Nn3c(nnc3-c3ccccc3OC)SC2)cc1OC1CCCC1 29.8%, COc1ccc(S(=O)(=O)N2CCCC(C(=O)NCCCn3ccnc3)C2)cc1OC (stereo unspecified) 10.8%, CC(=O)Nc1ccc(S(=O)(=O)N(C)c2nc3ccccc3nc2Cl)cc1 0.46%, COc1ccc(Cl)cc1NC(=O)CN1CCN(C(=O)N2CCOCC2)CC1 1.88%, COc1ccc(NC(=O)c2sc3nc(C)nc(N4CCN(c5ccccn5)CC4)c3c2C)c(OC)c1 16.2%, CCCC(=O)Nc1nnc(CC(=O)OCC)s1 8.2%, O=C(CN1C(=O)C2C3C=CC(C3)C2C1=O)NCC1COc2ccccc2O1 (stereo unspecified) 1.48%, O=C(N[C@@H](Cc1ccccc1)C(=O)OCc1ccccc1)c1nc[nH]c1C(=O)NC1CCNCC1 -6.96%, COC(=O)c1ccc(C23CC4(C2)[C@H](CN(Cc2cccnc2)[C@@H]4c2ccccc2)C3c2ccc(Cl)nc2)cc1 (stereo partly specified) 5.54%, CCc1nc(N2CCN(C(C)=O)CC2)c2c3c(sc2n1)CCCC3 -8.93%, NC(=O)c1ccsc1NC(=O)COC(=O)Cc1n[nH]c(=O)c2ccccc12 -0.52%, COc1cccc(NC(=O)c2ccc3c(SCC(=O)O)c4c(nc3c2)CCCC4)c1 1.27%, O=C(O)CCCn1cc(NC(=O)COc2cccc(Cl)c2)cn1 15.6%, O=C(Nc1ccc(N2CCOCC2)cc1)c1ccc(-c2ccccc2[N+](=O)[O-])o1 15.6%, C#CCOCCOCCOCCNc1nc(N2CCN(C(=O)Cn3cc(CCO)nn3)CC2)nc(N2CCN(C(=O)Cn3cc(CCCN=C(N)N)nn3)CC2)n1 6.34%, O=C(CNC(=O)c1ccccc1F)OCC(=O)c1c[nH]c2ccccc12 10.7%, COc1ccc(CCOC2OC(CO)C(OC(=O)/C=C/c3ccc(O)c(OC)c3)C(O[C@H]3O[C@@H](C)[C@H](O)[C@@H](O)[C@H]3O)C2O)cc1O (stereo partly specified) 1.58%, CCOC(=O)N/N=C/c1cn(Cc2ccccc2Cl)c2ccccc12 -0.12%, CCCCN(CCCC)CCCNC(=O)CN1C(=O)COc2ccc(S(=O)(=O)N3CCC(C)CC3)cc21 7.21%, O=C1C=C(NS(=O)(=O)c2ccccc2)C(=O)c2ccccc21 1.55%, CCOC(=O)c1ccc(NC(=O)Cn2cnc3cc(C)c(C)cc32)cc1 9.03%, Cc1nc(-c2ccc(Cl)cc2)sc1C1(C)CC(c2ccc(Br)cc2)=NO1 (stereo unspecified) -4.06%, CC(=O)Nc1ccc(S(=O)(=O)N2CCN(CCCOc3cc(C)ccc3C)CC2)cc1 3.77%, COc1cccc(OC)c1C(=O)OCC(=O)/C(C#N)=C(\C)N 13.3%, O=C(O)CCn1c(O)c(C=C2N=c3ccccc3=N2)sc1=S -0.19%, CC(NC(=O)c1ccccc1C(=O)O)c1ccc(-n2ccnc2)cc1 (stereo unspecified) -8.08%, O=C(/C=C/c1ccc(Cl)cc1Cl)c1cccnc1 6.98%, Oc1ccccc1C1=NN(c2ccccc2)C(c2ccccc2)C1 (stereo unspecified) 13.4%, C#CCOCCOCCOCCNc1nc(N2CCN(C(=O)Cn3cc(CCO)nn3)CC2)nc(N2CCN(C(=O)[C@H](CCCCN)n3cc(CCCC)nn3)CC2)n1 0.16%, CCN(CC)S(=O)(=O)c1ccc(N2CCCC2)c(NC(=O)c2ccc([N+](=O)[O-])o2)c1 5.38%, O=S(=O)(Cc1cc(Sc2ccccc2)nc(-c2ccccc2)n1)c1ccccc1 7.22%

response, active:
CSc1ccc(CNC(=O)c2ccc(NC(=O)C3=CSCCO3)cc2)cc1 98.2%, CC(=O)Nc1ccc(Nc2c3ccccc3nc3ccccc23)cc1 51.1%, C#CCOCCOCCOCCNc1nc(N2CCN(C(=O)CCCCCCCCCCNC(=O)[C@H]([C@@H](C)CC)n3cc(CCCCN=C(N)N)nn3)CC2)nc(N2CCN(C(=O)CCCCCCCCCCNC(=O)[C@H](CO)n3cc(CCCSC)nn3)CC2)n1 96.3%, C#CCOCCOCCOCCNc1nc(N2CCN(C(=O)CCCCCCCCCCNC(=O)Cn3cc(CCCCCN)nn3)CC2)nc(N2CCN(C(=O)CCCCCCCCCCNC(=O)[C@H](CO)n3cc(CCCSC)nn3)CC2)n1 64.5%, CC(C)(CSc1nncn1/N=C/c1ccco1)NS(=O)(=O)c1ccc(Cl)cc1 45.9%, COC(=O)c1[nH]c2ccc(Br)cc2c1NC(=O)Oc1ccccc1 43.5%, Cc1ccc(OCC(=O)Nc2ccc(-c3nc4ncccc4o3)cc2)cc1 117%, COc1ccc2c(c1OC)C(=O)OC2Nc1nc(-c2ccccc2)cs1 (stereo unspecified) 43.4%, COc1cc(/C=C2/C(=O)ON=C2C)ccc1OCc1ccccc1F 88.8%, CCN1CCC(O)(/C=C/c2ccc(C)cc2)C(C(=O)/C=C/c2ccc(C)cc2)C1 (stereo unspecified) 52.9%, CC1=C(C)CC(C(=O)NNC(=O)c2csc3c2CCC(C(C)(C)C)C3)C(C(=O)O)C1 (stereo unspecified) 61%, CCOC(=O)c1ccc(NC(=O)Cn2nnc(-c3ccc(C)cc3)n2)cc1 91.8%, O=C(N/C(=C\c1ccc([N+](=O)[O-])cc1)C(=O)N1CCCCC1)c1ccco1 72.5%, CSc1nc(-c2ccccc2)nc(C(Cl)Cl)n1 81.7%, O=S(=O)(Nc1ccc2[nH]ncc2c1)c1ccccc1Cl 60.7%, CC1(C)C=Cc2c(ccc3c2OC[C@@H](c2ccc(O)cc2O)C3)O1 45%, CCOc1ccccc1N1C(=O)CC(Sc2nccc(C)n2)C1=O (stereo unspecified) 47.5%, COc1cc(C#Cc2ccc3cc(CCCO)oc(=O)c3c2)cc(OC)c1 45.9%, COCCN1C(=O)c2oc3c(C)cc(C)cc3c(=O)c2C1c1cccc(O)c1 (stereo unspecified) 51.7%, CCOC(=O)/C(C#N)=C/c1ccc(OCC(=O)Nc2ccccc2)c(OC)c1 46.3%
